# Reference: PubChem BioAssay (Tox21)
# A number with no mark means an inactive call. Records with an inconclusive call do not appear. Where a call stands in place of a potency, no number is given. The source made the active and inactive calls. The call rests on the fitted dose curve; in most records, active means well fitted curve in the direction sought with a large enough effect in the repeat runs; inconclusive means weak or mixed curves; inactive means no such curve, though single readings can be large; an effect the other way counts as inactive or inconclusive.
# Columns and labels:
# [1] = Caspase-3/7 induction in HepG2 cells by small molecules, qHTS assay (AID 1346978); details: HepG2 caspase-3/7 activation, Caspase-Glo luminescence, 17 h; series mostly up to 92.4 µM; further: nearly all actives have a fitted effect of over 15% in size
# Outline: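 Caspase-3/7 induction was measured by Caspase-Glo 3/7 luminescence (30 min, room temperature) after a 17 hr compound exposure of wild-type HepG2 cells seeded at 2,000 per well and pre-incubated 5 hr.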
# [2] = Caspase-3/7 induction in CHO-K1 cells by small molecules, qHTS cell viability counter screen (AID 1346979); details: CellTiter-Fluor fluorescence, 17 h; series mostly up to 92.4 µM; further: nearly all actives have a fitted effect of over 35% in size; further: potency means the concentration at half of the fitted maximal effect
# Outline: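 CHO-K1 wt, 1,500 cells/well; 5hr pre-incubation 37C/5% CO2; compound pin transfer (DMSO); 16hr exposure; CellTiter-Fluor added, 1hr, fluorescence read.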
# [3] = Caspase-3/7 induction in CHO-K1 cells by small molecules, qHTS assay (AID 1346980); details: CHO-K1 caspase-3/7 induction, Caspase-Glo luminescence, 17 h; series mostly up to 92.4 µM; further: nearly all actives have a fitted effect of over 15% in size
# Outline: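 Luminescent Caspase-Glo 3/7 read (30min, room temperature) quantified apoptosis induction. Cells were wild-type CHO-K1, treated with compound for 17hr at 37 C and 5% CO2.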
# [4] = molecular target: Nuclear receptor subfamily 1 group I member 2 (Homo sapiens) (UniProt O75469); experiment: Human pregnane X receptor (PXR) small molecule agonists, qHTS assay (AID 1346982); details: PXR-Luc HepG2, CYP3A4 luciferase reporter, 24 h; series mostly up to 92.4 µM; further: nearly all actives have a fitted effect of over 35% in size; further: potency means the concentration at half of the fitted maximal effect
# Outline: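 After plating in 5% charcoal-stripped FBS and a 5 hr rest, PXR-Luc HepG2 cells received compounds in DMSO. Following 24 hr at 37 C, ONE-Glo was added and light output read.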
# [5] = molecular target: Cytochrome P450 2D6 (Homo sapiens) (UniProt P10635); experiment: Cytochrome P450 Family 2 Subfamily D Member 6 (CYP2D6) small molecule antagonists: luciferase reporter qHTS assay (AID 1671196); details: P450-Glo CYP2D6 enzyme assay, luciferin luminescence, 1 h; series mostly up to 115 µM; further: nearly all actives have a fitted effect of over 50% in size; further: potency means the concentration at half of the fitted maximal effect
# Outline: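 Quantitative HTS of Tox21 chemicals against CYP2D6 using a luminescent proluciferin substrate. After NADPH addition, 1 h room-temperature reaction; luminescence recorded 20 min post detection reagent.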
# [6] = molecular target: Cytochrome P450 2C19 (Homo sapiens) (UniProt P33261); experiment: Cytochrome P450 Family 2 Subfamily C Member 19 (CYP2C19) small molecule antagonists: luciferase reporter qHTS assay (AID 1671197); details: P450-Glo CYP2C19 enzyme, luciferin luminescence, 1 h; series mostly up to 115 µM; further: nearly all actives have a fitted effect of over 65% in size; further: potency means the concentration at half of the fitted maximal effect
# Outline: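 Enzyme-substrate mix with proluciferin substrate (P450-Glo CYP2C19 system) preincubated with compounds 10 min at room temperature; NADPH regeneration solution added, 37C for 1 h; detection reagent stops reaction, luminescence read after 20 min. Ketoconazole positive control.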
# [7] = molecular target: Cytochrome P450 2C9 (Homo sapiens) (UniProt P11712); experiment: Cytochrome P450 Family 2 Subfamily C Member 9 (CYP2C9) small molecule antagonists: luciferase reporter qHTS assay (AID 1671198); details: P450-Glo CYP2C9 enzyme assay, luciferin luminescence; series mostly up to 115 µM; further: nearly all actives have a fitted effect of over 50% in size; further: potency means the concentration at half of the fitted maximal effect
# Outline: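 Enzyme-substrate mix preincubated with compound 10 min at room temperature; reaction started with NADPH regeneration solution, 1 h 37C. Luminescent luciferin product read after 20 min detection reagent.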
# [8] = molecular target: Cytochrome P450 1A2 (Homo sapiens) (UniProt P05177); experiment: Cytochrome P450 Family 1 Subfamily A Member 2 (CYP1A2) small molecule antagonists: luciferase reporter qHTS assay (AID 1671199); details: P450-Glo CYP1A2 enzyme, luciferin luminescence, 1 h; series mostly up to 115 µM; further: nearly all actives have a fitted effect of over 50% in size; further: potency means the concentration at half of the fitted maximal effect
# Outline: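 Quantitative high-throughput format using the P450-Glo CYP1A2 system. Reaction initiated by NADPH regeneration solution, 1 h at room temperature, then stopped with detection reagent; luminescence measured 20 min later.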
# [9] = molecular target: Voltage-gated inwardly rectifying potassium channel KCNH2 (Homo sapiens) (UniProt Q12809); experiment: Human Ether-a-go-go-Related Gene (hERG) channel small molecule antagonists: fluorescence cell-based qHTS assay (AID 1671200); details: hERG-U2OS cells, FluxOR thallium flux fluorescence; series mostly up to 76.8 µM; further: nearly all actives have a fitted effect of over 50% in size; further: potency means the concentration at half of the fitted maximal effect
# Outline: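 Read-out: thallium influx as a surrogate for potassium, tracked as fluorescence (480 nm ex/540 nm em) every second for 2 min after Stimulus Buffer addition in dye-loaded hERG-U2OS cells.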
# [10] = molecular target: Nuclear receptor subfamily 1 group I member 2 (Rattus norvegicus) (UniProt Q9R1A7); experiment: Rat pregnane X receptor (rPXR) activation by small molecules, qHTS assay (AID 1346983); details: rPXR luciferase reporter cells, One-Glo luminescence, 24 h; max activation: hits give high values; further: nearly all actives have a fitted effect of over 20% in size
# Outline: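 Luminescent readout (One-Glo luciferase, 30 min room temperature) followed 24 hr compound treatment at 37 C of rPXR cells plated 2,000 per well and preincubated 5hr; qHTS format with compounds delivered in DMSO.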
# [11] = molecular target: Nuclear receptor subfamily 1 group I member 2 (Homo sapiens) (UniProt O75469); experiment: CYP3A4 induction through human pregnane X receptor (PXR) by small molecules, qHTS assay (AID 1346984); details: DPX-2 HepG2 PXR, CYP3A4-luciferin luminescence, 24 h; series mostly up to 46.1 µM; further: nearly all actives have a fitted effect of over 40% in size; further: potency means the concentration at half of the fitted maximal effect
# Outline: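 Human PXR activation is tracked via CYP3A4 promoter-luciferase in DPX-2 (HepG2) cells. Compounds treat cells for 24hr at 37C, and luminescence is read after One-Glo.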
# [12] = molecular target: Nuclear receptor subfamily 1 group I member 2 (Homo sapiens) (UniProt O75469); experiment: Human pregnane X receptor (PXR) activation by small molecules, qHTS assay (AID 1346985); details: DPX-2 HepG2 CYP3A4-luciferase, 24 h; series mostly up to 38.3 µM; further: nearly all actives have a fitted effect of over 40% in size; further: potency means the concentration at half of the fitted maximal effect
# Outline: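 DPX-2 cells (HepG2 co-transfected with a PXR response element and a CYP3A4-promoter luciferase construct) were seeded at 2,000 per well, rested 5 hr at 37C, then exposed to DMSO-dissolved compounds for 24 hr. Activation was read as luciferase luminescence.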
# [13] = molecular target: Cytochrome P450 3A4 (Homo sapiens) (UniProt P08684); experiment: Cytochrome P450 Family 3 Subfamily A Member 4 (CYP3A4) small molecule antagonists: luciferase reporter qHTS assay (AID 1671201); details: P450-Glo CYP3A4 enzyme, luciferin luminescence, 1 h; series mostly up to 115 µM; further: nearly all actives have a fitted effect of over 50% in size; further: potency means the concentration at half of the fitted maximal effect
# Outline: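 Luminescent readout (RLU) proportional to CYP3A4 activity, from luciferin generated off a proluciferin substrate. Enzyme–substrate mix plus compound 10 min at room temp, NADPH regeneration 1 h, detection reagent 20 min.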
# [14] = Caspase-3/7 induction in HepG2 cells by small molecules, qHTS cell viability counter screen (AID 1346981); details: CellTiter-Fluor fluorescence, 17 h; series mostly up to 92.4 µM; further: nearly all actives have a fitted effect of over 30% in size; further: potency means the concentration at half of the fitted maximal effect
# Outline: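 The parent HepG2 line is plated at 2,000 cells per well and rested 5 hr before compound pinning from DMSO stocks. Following a 16-hr treatment at 37 C, a fluorogenic live-cell substrate (CellTiter-Fluor) reports viability after 1 hr.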
# Chain of Cytochrome P450 2D6 (Homo sapiens) (P10635 whole entry, looked up): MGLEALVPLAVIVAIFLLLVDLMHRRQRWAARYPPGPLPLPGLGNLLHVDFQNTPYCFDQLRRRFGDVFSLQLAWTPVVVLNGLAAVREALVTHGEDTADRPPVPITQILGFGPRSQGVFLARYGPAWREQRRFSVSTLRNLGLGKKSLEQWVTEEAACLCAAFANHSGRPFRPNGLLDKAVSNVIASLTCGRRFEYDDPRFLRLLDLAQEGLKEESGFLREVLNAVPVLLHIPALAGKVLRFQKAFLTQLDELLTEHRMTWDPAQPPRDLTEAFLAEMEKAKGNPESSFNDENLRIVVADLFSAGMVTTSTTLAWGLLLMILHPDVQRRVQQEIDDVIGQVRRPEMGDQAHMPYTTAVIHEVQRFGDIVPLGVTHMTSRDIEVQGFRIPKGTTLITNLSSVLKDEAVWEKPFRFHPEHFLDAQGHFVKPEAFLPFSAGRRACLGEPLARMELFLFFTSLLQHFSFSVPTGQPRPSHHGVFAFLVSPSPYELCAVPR
# Chain of Cytochrome P450 2C19 (Homo sapiens) (P33261 whole entry, looked up): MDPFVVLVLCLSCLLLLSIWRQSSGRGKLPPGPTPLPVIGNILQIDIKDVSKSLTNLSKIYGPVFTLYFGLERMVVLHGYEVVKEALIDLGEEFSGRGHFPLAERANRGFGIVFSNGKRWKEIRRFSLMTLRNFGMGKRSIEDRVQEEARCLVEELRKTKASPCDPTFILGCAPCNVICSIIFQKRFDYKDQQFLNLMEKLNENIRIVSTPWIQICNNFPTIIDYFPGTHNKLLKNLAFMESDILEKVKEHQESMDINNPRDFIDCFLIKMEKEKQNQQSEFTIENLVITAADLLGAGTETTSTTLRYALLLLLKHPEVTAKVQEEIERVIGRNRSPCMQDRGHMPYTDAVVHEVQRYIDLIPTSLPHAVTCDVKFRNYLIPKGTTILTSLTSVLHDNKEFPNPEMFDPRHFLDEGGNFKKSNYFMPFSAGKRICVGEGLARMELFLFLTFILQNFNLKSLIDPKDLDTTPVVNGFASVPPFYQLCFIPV
# Chain of Cytochrome P450 3A4 (Homo sapiens) (P08684 whole entry, looked up): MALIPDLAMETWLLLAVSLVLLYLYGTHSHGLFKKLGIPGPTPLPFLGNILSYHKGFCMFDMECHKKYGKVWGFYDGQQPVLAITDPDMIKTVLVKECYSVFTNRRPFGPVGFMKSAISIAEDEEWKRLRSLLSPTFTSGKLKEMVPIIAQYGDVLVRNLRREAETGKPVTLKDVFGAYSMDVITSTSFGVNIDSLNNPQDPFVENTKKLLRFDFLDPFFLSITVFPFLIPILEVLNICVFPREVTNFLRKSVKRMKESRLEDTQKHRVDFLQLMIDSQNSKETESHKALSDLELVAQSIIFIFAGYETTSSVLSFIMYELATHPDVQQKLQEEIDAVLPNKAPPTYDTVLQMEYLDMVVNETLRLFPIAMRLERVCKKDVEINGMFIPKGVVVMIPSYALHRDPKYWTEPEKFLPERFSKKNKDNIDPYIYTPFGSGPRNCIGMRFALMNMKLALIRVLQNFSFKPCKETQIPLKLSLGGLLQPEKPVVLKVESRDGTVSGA
# Chain of Voltage-gated inwardly rectifying potassium channel KCNH2 (Homo sapiens) (Q12809 whole entry, looked up): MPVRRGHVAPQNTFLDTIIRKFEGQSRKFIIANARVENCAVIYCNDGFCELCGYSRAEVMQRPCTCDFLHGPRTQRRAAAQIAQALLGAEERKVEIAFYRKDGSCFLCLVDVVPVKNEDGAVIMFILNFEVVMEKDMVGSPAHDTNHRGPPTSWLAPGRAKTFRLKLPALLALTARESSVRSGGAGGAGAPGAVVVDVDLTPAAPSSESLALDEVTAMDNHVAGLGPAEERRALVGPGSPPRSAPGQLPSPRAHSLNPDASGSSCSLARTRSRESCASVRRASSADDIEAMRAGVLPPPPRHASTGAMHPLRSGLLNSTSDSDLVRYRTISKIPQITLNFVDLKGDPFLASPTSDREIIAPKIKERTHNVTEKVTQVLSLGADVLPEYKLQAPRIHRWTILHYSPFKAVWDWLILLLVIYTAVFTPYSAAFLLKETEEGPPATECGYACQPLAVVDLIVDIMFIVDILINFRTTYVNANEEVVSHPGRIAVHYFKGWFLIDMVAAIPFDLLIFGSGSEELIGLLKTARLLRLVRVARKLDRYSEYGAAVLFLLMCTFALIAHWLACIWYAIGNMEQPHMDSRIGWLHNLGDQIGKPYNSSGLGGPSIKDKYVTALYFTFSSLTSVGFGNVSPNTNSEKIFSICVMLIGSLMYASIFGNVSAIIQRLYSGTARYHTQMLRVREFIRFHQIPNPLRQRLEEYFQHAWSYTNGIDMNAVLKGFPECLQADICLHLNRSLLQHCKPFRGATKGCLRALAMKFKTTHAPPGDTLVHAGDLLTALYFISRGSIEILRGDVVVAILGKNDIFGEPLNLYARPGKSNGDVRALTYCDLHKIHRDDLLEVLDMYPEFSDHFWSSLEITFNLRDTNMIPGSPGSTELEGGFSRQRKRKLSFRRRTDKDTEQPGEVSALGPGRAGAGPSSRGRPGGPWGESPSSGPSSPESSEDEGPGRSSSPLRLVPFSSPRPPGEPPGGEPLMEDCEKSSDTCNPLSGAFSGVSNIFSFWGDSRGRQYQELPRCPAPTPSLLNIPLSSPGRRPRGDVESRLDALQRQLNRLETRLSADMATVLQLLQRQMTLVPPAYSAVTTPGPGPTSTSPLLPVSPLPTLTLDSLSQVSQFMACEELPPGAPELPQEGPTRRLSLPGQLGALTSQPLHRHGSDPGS
# Chain of Nuclear receptor subfamily 1 group I member 2 (Homo sapiens) (O75469 whole entry, looked up): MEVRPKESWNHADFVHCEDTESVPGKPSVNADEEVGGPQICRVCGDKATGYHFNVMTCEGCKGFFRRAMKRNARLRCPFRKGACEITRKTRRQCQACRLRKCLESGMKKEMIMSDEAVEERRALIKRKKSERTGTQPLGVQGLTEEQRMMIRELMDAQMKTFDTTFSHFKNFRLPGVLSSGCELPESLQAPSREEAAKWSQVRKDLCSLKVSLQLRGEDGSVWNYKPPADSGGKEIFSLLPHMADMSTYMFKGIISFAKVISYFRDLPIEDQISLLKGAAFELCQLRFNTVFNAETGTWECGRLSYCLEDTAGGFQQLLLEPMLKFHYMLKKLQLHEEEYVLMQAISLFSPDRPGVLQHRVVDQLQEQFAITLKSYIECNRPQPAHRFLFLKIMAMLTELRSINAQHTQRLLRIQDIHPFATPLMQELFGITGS
# Chain of Cytochrome P450 1A2 (Homo sapiens) (P05177 whole entry, looked up): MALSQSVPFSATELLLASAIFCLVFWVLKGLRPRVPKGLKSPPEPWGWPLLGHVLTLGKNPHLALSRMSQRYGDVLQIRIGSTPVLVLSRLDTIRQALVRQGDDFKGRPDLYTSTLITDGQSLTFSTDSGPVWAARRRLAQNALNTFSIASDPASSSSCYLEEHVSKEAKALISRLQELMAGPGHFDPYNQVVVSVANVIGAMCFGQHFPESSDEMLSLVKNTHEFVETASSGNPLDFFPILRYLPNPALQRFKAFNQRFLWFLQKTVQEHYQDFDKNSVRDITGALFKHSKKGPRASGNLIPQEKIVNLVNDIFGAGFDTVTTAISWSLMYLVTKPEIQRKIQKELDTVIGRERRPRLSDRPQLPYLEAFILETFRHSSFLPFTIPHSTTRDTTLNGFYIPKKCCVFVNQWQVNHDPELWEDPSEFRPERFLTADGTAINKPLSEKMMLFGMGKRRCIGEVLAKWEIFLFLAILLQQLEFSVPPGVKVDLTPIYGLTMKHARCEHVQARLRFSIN
# Chain of Nuclear receptor subfamily 1 group I member 2 (Rattus norvegicus) (Q9R1A7 whole entry, looked up): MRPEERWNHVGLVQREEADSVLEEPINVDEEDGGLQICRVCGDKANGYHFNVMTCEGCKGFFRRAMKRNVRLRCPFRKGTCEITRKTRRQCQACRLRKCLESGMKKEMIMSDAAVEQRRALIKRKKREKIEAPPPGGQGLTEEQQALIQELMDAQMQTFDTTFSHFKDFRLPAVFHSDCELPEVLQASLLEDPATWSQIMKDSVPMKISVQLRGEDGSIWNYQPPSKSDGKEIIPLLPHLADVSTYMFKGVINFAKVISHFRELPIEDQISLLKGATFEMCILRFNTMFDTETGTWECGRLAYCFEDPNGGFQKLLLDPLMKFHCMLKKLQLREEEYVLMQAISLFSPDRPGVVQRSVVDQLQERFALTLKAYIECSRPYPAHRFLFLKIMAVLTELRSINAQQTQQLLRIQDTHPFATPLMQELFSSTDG
# Chain of Cytochrome P450 2C9 (Homo sapiens) (P11712 whole entry, looked up): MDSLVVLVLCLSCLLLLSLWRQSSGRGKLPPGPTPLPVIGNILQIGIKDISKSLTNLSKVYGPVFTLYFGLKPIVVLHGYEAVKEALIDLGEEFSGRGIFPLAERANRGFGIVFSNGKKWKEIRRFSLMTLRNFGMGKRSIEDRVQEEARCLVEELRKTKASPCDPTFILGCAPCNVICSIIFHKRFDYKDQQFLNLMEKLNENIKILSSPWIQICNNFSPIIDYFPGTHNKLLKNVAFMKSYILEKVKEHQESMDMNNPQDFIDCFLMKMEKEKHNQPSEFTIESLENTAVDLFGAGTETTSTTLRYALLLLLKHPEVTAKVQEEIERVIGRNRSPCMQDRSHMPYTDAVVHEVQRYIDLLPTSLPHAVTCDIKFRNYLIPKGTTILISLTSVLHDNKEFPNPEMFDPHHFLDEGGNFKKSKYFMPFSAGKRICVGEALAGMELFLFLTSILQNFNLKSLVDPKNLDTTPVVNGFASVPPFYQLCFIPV
Compound,Potency [1],Potency [2],outcome [3],Potency [4],Potency [5],Potency [6],Potency [7],Potency [8],Potency [9],max activation [10] [%],Potency [11],Potency [12],Potency [13],Potency [14]
CC(C)N=C=NC(C)C,inactive,inactive,inactive,inactive,inactive,inactive,inactive,inactive,inactive,–,–,–,–,–
CCN(CC)CCOc1ccccc1C(=O)CCc1ccccc1,inactive,inactive,inactive,26.6 µM (active),0.692 µM (active),inactive,inactive,7.76 µM (active),3.38 µM (active),4.09,14.1 µM (active),15.8 µM (active),–,–
Nc1ccc(NC(=O)c2ccc(N)cc2)cc1,inactive,inactive,inactive,inactive,inactive,–,–,inactive,–,–,–,–,5.65 µM (active),–
O=C(O)c1ccc(O)cc1O,inactive,inactive,inactive,inactive,inactive,–,–,inactive,inactive,–,–,–,inactive,–
Cc1ccc(Nc2c(F)cccc2Cl)c(CC(=O)O)c1,inactive,inactive,inactive,–,inactive,8.71 µM (active),17.4 µM (active),12.3 µM (active),inactive,–,–,–,inactive,–
CNCc1ccc(NC(=O)c2c[nH]c3c2C(=O)CCC3)cc1,inactive,inactive,inactive,1.09 µM (active),inactive,–,–,31.7 µM (active),inactive,–,–,–,–,–
CC[C@H]1OC(=O)[C@H](C)[C@@H](O[C@H]2C[C@@](C)(OC)[C@@H](O)[C@H](C)O2)[C@H](C)[C@@H](O[C@@H]2O[C@H](C)C[C@H](N(C)C)[C@H]2O)[C@](C)(O)C[C@@H](C)/C(=N\OCOCCOC)[C@H](C)[C@@H](O)[C@]1(C)O,inactive,28.6 µM (active),inactive,–,inactive,inactive,inactive,inactive,inactive,0.558,inactive,inactive,3.33 µM (active),–
CCCCCCCC/C=C\CCCCCCCC(=O)OCCO,inactive,inactive,inactive,–,–,52.9 µM (active),–,–,inactive,–,–,–,–,inactive
CC(=O)OCC(=O)[C@@]1(OC(C)=O)[C@@H](C)C[C@H]2[C@@H]3C[C@H](F)C4=CC(=O)C=C[C@]4(C)[C@@]3(F)[C@@H](O)C[C@@]21C,inactive,inactive,inactive,–,inactive,inactive,–,inactive,inactive,–,–,–,inactive,–
Cc1c(C2(c3cc(Br)c(O)c(Br)c3C)OS(=O)(=O)c3ccccc32)cc(Br)c(O)c1Br,inactive,16.7 µM (active),inactive,–,24.4 µM (active),15.4 µM (active),10.9 µM (active),13.7 µM (active),inactive,–,–,–,–,–
SCCc1cnccn1,inactive,inactive,inactive,inactive,inactive,31.7 µM (active),–,35.6 µM (active),inactive,–,–,–,inactive,–
CC(=O)OCCC1CCCCC1,inactive,inactive,inactive,inactive,inactive,inactive,inactive,–,–,–,–,–,–,–
CCCOC(=O)c1c(Cl)c(Cl)c(Cl)c(Cl)c1C(=O)OCCC,inactive,–,–,17.2 µM (active),inactive,7.1 µM (active),17.8 µM (active),2.24 µM (active),inactive,–,–,–,–,–
Oc1ccc2c(c1)Cc1ccccc1-2,inactive,–,inactive,30.6 µM (active),inactive,28.3 µM (active),35.6 µM (active),3.56 µM (active),inactive,–,–,–,–,–
Nc1nc(-c2ccc([N+](=O)[O-])cc2)cs1,inactive,–,inactive,–,inactive,3.6 µM (active),–,5.08 µM (active),–,–,–,–,–,–
CCCCCCCCCCCCCOS(=O)(=O)O,inactive,–,inactive,inactive,inactive,inactive,–,inactive,–,–,–,–,–,–
COc1cc(C(C)=O)ccc1OCCCN1CCC(c2noc3cc(F)ccc23)CC1,inactive,–,inactive,–,11 µM (active),inactive,–,inactive,1.07 µM (active),–,–,–,–,–
CC(C)COC(=O)c1ccc(O)cc1,inactive,–,inactive,3.06 µM (active),–,3.17 µM (active),25.2 µM (active),2.82 µM (active),–,–,–,–,–,inactive
CCCc1nc2c(C)cc(-c3nc4ccccc4n3C)cc2n1Cc1ccc(-c2ccccc2C(=O)O)cc1,inactive,–,inactive,–,inactive,7.76 µM (active),7.76 µM (active),inactive,inactive,-2.19,–,–,–,–
CN1CCCN(C(c2ccccc2)c2ccc(Cl)cc2)CC1 (configuration not stated),–,26.6 µM (active),inactive,inactive,0.49 µM (active),inactive,inactive,inactive,1.9 µM (active),–,–,–,–,23.7 µM (active)
O=C(/C=C/c1ccc([N+](=O)[O-])cc1)c1ccccc1,–,–,inactive,24.4 µM (active),–,1.59 µM (active),11.3 µM (active),5.04 µM (active),inactive,–,–,–,inactive,–
O=C(O)CCCc1c[nH]c2ccccc12,inactive,–,inactive,inactive,inactive,–,inactive,inactive,inactive,–,–,–,inactive,–
Cc1ccc2nc(N)[nH]c(=O)c2c1Sc1ccncc1,inactive,–,inactive,inactive,15.5 µM (active),1.55 µM (active),5.49 µM (active),2.88 µM (active),inactive,-1.84,–,–,–,–
